Measured values reported in PubChem BioAssay (NCATS).
Results filed as inconclusive are left out. Calls of active or inactive are those of the source. Calls follow the shape of the dose curve; as a rule, active = well fitted cell-killing curve with a large enough effect; inconclusive = small, poorly fitted or top-dose-only effect, or effect the other way; inactive = flat fitted curve, though single readings scatter.

How the values were obtained:
Assay in all cases: Primary qHTS to identify gynecologic anti-cancer compounds using libraries of approved drugs and bioactive compounds (AID 1345084); also: nearly all actives have a fitted effect of over 55% in size
[1] = system: C33A; settings: Gynecologic cancer cell panel viability, ATPlite luminescence, 48 h; series mostly up to 57.5 µM
Summary of the method: (§1)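 Measured: luminescence after ATPlite addition (15 min, RT). Exposure: 48 h, 37 C, 5% CO2.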

[2] = system: CAOV3; settings: Gynecologic cancer cell panel viability, ATPlite luminescence, 48 h; series mostly up to 57.5 µM
Summary of the method: as §1

[3] = system: CASKI; settings: Gynecologic cancer cell panel viability, ATPlite luminescence, 48 h; series mostly up to 57.5 µM
Summary of the method: as §1

[4] = system: Es-2; settings: Gynecologic cancer cell panel viability, ATPlite luminescence, 48 h; series mostly up to 57.5 µM
Summary of the method: as §1

[5] = system: HeLa; settings: Gynecologic cancer cell panel viability, ATPlite luminescence, 48 h; series mostly up to 57.5 µM
Summary of the method: as §1

[6] = system: Hek293T; settings: Gynecologic cancer cell panel viability, ATPlite luminescence, 48 h, control line for the selectivity index; series mostly up to 57.5 µM
Summary of the method: as §1

[7] = system: JEG-3; settings: Gynecologic cancer cell panel viability, ATPlite luminescence, 48 h; series mostly up to 57.5 µM
Summary of the method: as §1

[8] = system: OV90; settings: Gynecologic cancer cell panel viability, ATPlite luminescence, 48 h; series mostly up to 57.5 µM
Summary of the method: as §1

[9] = system: PA-1; settings: Gynecologic cancer cell panel viability, ATPlite luminescence, 48 h; series mostly up to 57.5 µM
Summary of the method: as §1

[10] = system: SKOV3; settings: Gynecologic cancer cell panel viability, ATPlite luminescence, 48 h; series mostly up to 57.5 µM
Summary of the method: as §1

[11] = system: Tov-21-G; settings: Gynecologic cancer cell panel viability, ATPlite luminescence, 48 h; series mostly up to 57.5 µM
Summary of the method: as §1

[12] = system: Tov112D; settings: Gynecologic cancer cell panel viability, ATPlite luminescence, 48 h; series mostly up to 57.5 µM
Summary of the method: as §1
% is scaled to controls: 0 for no effect and ±100 for the full control effect.

COc1cc2c(cc1O)C(c1ccc(O)cc1)C(C)C(C)C2 (stereo not drawn)
inactive: Potency [1] | Potency [2] | outcome [3] | Potency [4] | Potency [5] | Potency [6] | Potency [7] | Potency [8] | Potency [9] | Potency [10] | Potency [11] | Potency [12]

COc1cc(C)c(C(=O)O[C@@H]2[C@H](O)[C@@H](CO)O[C@H]2n2ccc(=O)[nH]c2=O)c(OC)c1
inactive: Potency [1] | Potency [2] | outcome [3] | Potency [4] | Potency [5] | Potency [6] | Potency [7] | Potency [8] | Potency [9] | Potency [10] | Potency [11] | Potency [12]

C/C=C(\C)C(=O)OC[C@H]1O[C@@H](O[C@H]2[C@@H](O[C@H]3O[C@H](COC(=O)/C(C)=C/C)[C@@H](O)[C@H](O)[C@H]3O[C@@H]3O[C@H](COC(=O)/C(C)=C/C)[C@@H](O)[C@H](OC(=O)/C(C)=C/C)[C@H]3O)O[C@H](COC(=O)/C(C)=C/C)[C@@H](O)[C@@H]2O)[C@H](O)[C@@H](O)[C@@H]1O
inactive: activity change, negative = cytotoxicity [1] -2.71% [at 11.6 µM] | activity change, negative = cytotoxicity [2] -1.73% [at 11.6 µM] | activity change, negative = cytotoxicity [3] 3.51% [at 11.6 µM] | activity change, negative = cytotoxicity [4] 2.21% [at 11.6 µM] | activity change, negative = cytotoxicity [5] -5.02% [at 11.6 µM] | activity change, negative = cytotoxicity [6] -12.9% [at 11.6 µM] | activity change, negative = cytotoxicity [7] -4.46% [at 11.6 µM] | activity change, negative = cytotoxicity [8] -7.83% [at 11.6 µM] | activity change, negative = cytotoxicity [9] 0.401% [at 11.6 µM] | activity change, negative = cytotoxicity [10] -1.49% [at 11.6 µM] | activity change, negative = cytotoxicity [11] -1.7% [at 11.6 µM] | activity change, negative = cytotoxicity [12] 6.68% [at 11.6 µM]

CCN=C1N[C@@H]2[C@@H](O)[C@H](O)[C@@H](CO)O[C@@H]2S1
inactive: Potency [1] | Potency [2] | outcome [3] | Potency [4] | Potency [5] | Potency [6] | Potency [7] | Potency [8] | Potency [9] | Potency [10] | Potency [11] | Potency [12]

CCNC(=O)OC1CCN(c2nncc3cc(OC)c(OC)cc23)CC1
inactive: Potency [1] | Potency [2] | outcome [3] | Potency [4] | Potency [5] | Potency [6] | Potency [7] | Potency [8] | Potency [9] | Potency [10] | Potency [11] | Potency [12]

CC1(C)CCC[C@]2(C)C1CC=C(CO)[C@H]2CC/C(=C/CO)CO (stereo partly drawn)
inactive: Potency [1] | Potency [2] | outcome [3] | Potency [4] | Potency [5] | Potency [6] | Potency [7] | Potency [8] | Potency [9] | Potency [10] | Potency [11] | Potency [12]

COc1cc(O[C@@H]2O[C@H](CO[C@H]3OC[C@](O)(CO)[C@H]3O)[C@@H](O)[C@H](O)[C@H]2O)cc(OC)c1O
inactive: Potency [1] | Potency [2] | outcome [3] | Potency [4] | Potency [5] | Potency [6] | Potency [7] | Potency [8] | Potency [9] | Potency [10] | Potency [11] | Potency [12]

C=C1CC[C@@H]2[C@@](C)(CO[C@@H]3O[C@H](CO)[C@@H](O)[C@H](O)[C@H]3O)[C@H](O)CC[C@@]2(C)[C@@H]1CC/C(C)=C/CO[C@@H]1O[C@H](CO)[C@@H](O)[C@H](O)[C@H]1O
inactive: Potency [1] | Potency [2] | outcome [3] | Potency [4] | Potency [5] | Potency [6] | Potency [7] | Potency [8] | Potency [9] | Potency [10] | Potency [11] | Potency [12]

CC1=CC(=O)CC(C)(C)C1CO[C@@H]1O[C@H](CO)[C@@H](O)[C@H](O)[C@H]1O (stereo partly drawn)
inactive: Potency [1] | Potency [2] | outcome [3] | Potency [4] | Potency [5] | Potency [6] | Potency [7] | Potency [8] | Potency [9] | Potency [10] | Potency [11] | Potency [12]

COc1ccc(/C=C/C(=O)N2CCCC2)cc1
inactive: Potency [1] | Potency [2] | outcome [3] | Potency [4] | Potency [5] | Potency [6] | Potency [7] | Potency [8] | Potency [9] | Potency [10] | Potency [11] | Potency [12]

CCOC(=O)C1=C(N)Oc2ccc(Cl)cc2C1C(C#N)C(=O)OCC (stereo not drawn)
inactive: Potency [1] | Potency [2] | outcome [3] | Potency [4] | Potency [5] | Potency [6] | Potency [7] | Potency [8] | Potency [9] | Potency [10] | Potency [11] | Potency [12]

COc1ccc(/C=C/C(N)=O)cc1OC
inactive: Potency [1] | Potency [2] | outcome [3] | Potency [4] | Potency [5] | Potency [6] | Potency [7] | Potency [8] | Potency [9] | Potency [10] | Potency [11] | Potency [12]

COc1cnc(-c2ccc(Cn3c(CC(C)(C)C(=O)O)c(SC(C)(C)C)c4cc(OC[C@@H]5Cc6ccccc6N5C(C)=O)ccc43)cc2)nc1
inactive: Potency [1] | Potency [2] | outcome [3] | Potency [4] | Potency [5] | Potency [6] | Potency [7] | Potency [8] | Potency [9] | Potency [10] | Potency [11] | Potency [12]

C=C1CCC2[C@](C)(CO)CCC[C@@]2(C)[C@@H]1CCC1=CCOC1=O (stereo partly drawn)
inactive: Potency [1] | Potency [2] | outcome [3] | Potency [4] | Potency [5] | Potency [6] | Potency [7] | Potency [8] | Potency [9] | Potency [10] | Potency [11] | Potency [12]
